Test [1] deals with Cellular tumor antigen p53 (Homo sapiens) (UniProt P04637). As to the kind of experiment: Primary qHTS for small molecule compounds that upregulate eGFP-tagged delta133p53alpha (in N-terminal) cells. (AID 2060322).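 For activation: series mostly up to about 56 µM; 0% = DMSO vehicle and 100% = reference activator.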 Note: nearly all actives have a fitted effect of over 75% in size. Note: potency is the fitted concentration of half-maximal effect. The settings on record: NCI-H358 eGFP-delta133p53alpha fluorescence, 24 h; activation: hits give high values. Summed up:
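NCI-H358 cells pre-induced 24 h with 10 ng/ml doxycycline to express N-terminal eGFP-delta133p53alpha, then dosed 24 h at 37C without doxycycline; fixed, Hoechst-stained, GFP intensity by laser scanning cytometry, normalized to DMSO (0%) and 57.5 uM 5-azacytidine (100%).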

Test [2] has the same target. As to the kind of experiment: Primary qHTS for small molecule compounds that upregulate eGFP-tagged delta133p53alpha (in C-terminal) cells. (AID 2060324). Note: potency is the fitted concentration of half-maximal effect. The procedure, abridged:
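NCI-H358 cells with doxycycline-inducible D133p53a-eGFP (C-terminal tag), pre-induced 24 h with 100 ng/ml doxycycline, plated 800/well in doxycycline-free medium and treated 24 h at 37 °C with compound titrations. Cells were then fixed and Hoechst-stained, and GFP intensity was read by laser scanning cytometry.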

In test [3] the target is Aldehyde dehydrogenase, mitochondrial (Homo sapiens) (UniProt P05091). As to the kind of experiment: qHTS for Inhibitors of the Aldehyde Dehydrogenase Family (ALDH2) Validation screens (AID 2061302; active = well fitted inhibition curve with a large enough effect; title and protocol of this record describe different tests;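 note: plate controls were DMSO vehicle for no effect and maximal DPI positive control response for full effect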).
The target is the same in test [4]. Kind of test: qHTS for Inhibitors of the Aldehyde Dehydrogenase Family (ALDH2) Primary screen (AID 2061308).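 Note: plate controls were vehicle for no effect and reference inhibitor for full effect; nearly all actives have a fitted effect of over 55% in size.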
Test [5] has as its target Retinaldehyde dehydrogenase 3 (Homo sapiens) (UniProt P47895). Kind of test: qHTS for Inhibitors of the Aldehyde Dehydrogenase Family (ALDH1A3) Validation screen (AID 2061312). Note: % is set by controls: 0 for no effect and ±100 for the full control effect; nearly all actives have a fitted effect of over 45% in size.
The target is the same in test [6]. Kind of test: qHTS for Inhibitors of the Aldehyde Dehydrogenase Family (ALDH1A3) Primary screen (AID 2061315).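 Note: plate controls were DMSO vehicle for no effect and reference inhibitor for full effect.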
Test [7] in a line: BET inhibitor-based combinations targeting novel dependencies in MECOM-rearranged (r) AML: SET-2 cell line (AID 2202231).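 For viability: plate controls were DMSO treated cells for no effect and wells without cells for full effect.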 Note: nearly all actives have a fitted effect of over 35% in size. Note: potency is the fitted concentration of half-maximal effect. The settings on record: SET-2 AML cells viability, CellTiter-Glo luminescence, 48 h; viability: hits give low values, concentration not given here. Summed up: (§1)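 Each compound was tested at eleven concentrations on cells seeded at 500/well. After two days' incubation, ATP-based luminescence reported viability; responses relative to DMSO and blank wells yielded AUC and cell-line-centred Z-AUC.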

Test [8] in a line: BET inhibitor-based combinations targeting novel dependencies in MECOM-rearranged (r) AML: OCI-AML3 cell line (AID 2202232). Note: nearly all actives have a fitted effect of over 35% in size. Note: potency is the fitted concentration of half-maximal effect. The settings on record: Potency: OCI-AML3 viability. Summed up: as §1
Test [9] can be described thus: BET inhibitor-based combinations targeting novel dependencies in MECOM-rearranged (r) AML: MV-4-11 cell line (AID 2202233). Note: nearly all actives have a fitted effect of over 45% in size. Note: potency is the fitted concentration of half-maximal effect. Summed up:
(§2)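 First, 500 cells per well were seeded; next, drugs were pinned as 11-point doses; then plates sat 48 hr in the incubator; finally CellTiter-Glo was added and luminescence read, with AUC and Z-AUC computed.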

Test [10] in a line: BET inhibitor-based combinations targeting novel dependencies in MECOM-rearranged (r) AML: HNT-34 cell line (AID 2202234). Note: nearly all actives have a fitted effect of over 35% in size. Note: potency is the fitted concentration of half-maximal effect. The procedure, abridged:
as §2

The nature of test [11]: BET inhibitor-based combinations targeting novel dependencies in MECOM-rearranged (r) AML: UCSD-AML1 cell line (AID 2202235). Note: nearly all actives have a fitted effect of over 40% in size. Note: potency is the fitted concentration of half-maximal effect. The procedure, abridged: as §2
Test [12] can be described thus: BET inhibitor-based combinations targeting novel dependencies in MECOM-rearranged (r) AML: AML-191 cell line (AID 2202236; note: nearly all actives have a fitted effect of over 35% in size; note: potency is the fitted concentration of half-maximal effect). The procedure, abridged: as §1
Test [13] is described as follows: BET inhibitor-based combinations targeting novel dependencies in MECOM-rearranged (r) AML: AML-194 cell line (AID 2202237; note: nearly all actives have a fitted effect of over 40% in size; note: potency is the fitted concentration of half-maximal effect). Summed up:
as §1

Values joined by “and” are separate entries in the source; they are usually repeats but may differ in a detail not shown here. Equal entries are not always repeated. Inconclusive results are not listed. A number with no mark means an inactive call. Active and inactive are the calls of the source. Unless noted, calls come from the whole dose curve; as a rule, active = well fitted curve in the direction sought with a large enough effect; inconclusive = small, poorly fitted or top-dose-only effect, or another doubt; inactive = no such curve, though single readings can be large; an effect the other way counts as inactive or inconclusive.

Sequence of Cellular tumor antigen p53 (Homo sapiens) (P04637 whole entry, looked up): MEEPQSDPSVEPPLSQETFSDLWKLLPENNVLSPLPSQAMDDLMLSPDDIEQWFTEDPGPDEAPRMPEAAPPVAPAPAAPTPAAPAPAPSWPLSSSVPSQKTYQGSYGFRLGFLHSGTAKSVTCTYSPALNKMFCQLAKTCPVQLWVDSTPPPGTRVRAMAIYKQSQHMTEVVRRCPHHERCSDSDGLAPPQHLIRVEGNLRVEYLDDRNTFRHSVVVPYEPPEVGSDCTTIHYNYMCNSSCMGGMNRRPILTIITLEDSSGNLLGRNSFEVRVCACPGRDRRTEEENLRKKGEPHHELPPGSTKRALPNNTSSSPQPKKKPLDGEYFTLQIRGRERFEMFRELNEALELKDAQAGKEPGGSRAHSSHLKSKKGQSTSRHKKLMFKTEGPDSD

As to `CCN(CC)CCNC(=O)c1cc(Cl)c(N)cc1OC`, the activation in test [1] is -1.69% and -0.477% and 10.5%. The Potency result in test [2], in test [3], in test [4], in test [5] and in [6] was “inactive” each time.
Consider `c1cnc2cc3c(cc2n1)C1CNCC3C1`, for which the activation in test [1] was -5.72% and -13.8%. Further, the Potency entry in test [2], in [3], in [4], in test [5], in test [6] and in test [8] was “inactive” in each case. For the same compound, the Potency result in test [9], in test [10], in test [11], in [12] and in test [13] was “inactive” throughout. In test [7], the viability was 106%.
As to `N[C@@H](Cn1ccc(=O)c(O)c1)C(=O)O`, the activation in [1] was -3.82% and -8.28%. Further, the Potency result in [2], in test [3] and in test [5] was “inactive” throughout. For the same compound, the activity change, negative = inhibition is 3.38% [at 5.59 µM] in [4] and 6.23% [at 5.59 µM] in test [6].
For the compound `CCCNC(=O)NS(=O)(=O)c1ccc(Cl)cc1`, the activation in test [1] was -9.6% and 2.39% and -46.5%. The Potency result in [2], in [3], in test [4], in test [5] and in test [6] was “inactive” in each case.
Regarding `CCCCc1ncc(/C=C(\Cc2cccs2)C(=O)O)n1Cc1ccc(C(=O)O)cc1`, the activation in [1] was -19.8% and -8.36% and -2.86%. The Potency result in test [2], in [3], in test [4] and in test [6] was “inactive” each time.
On to `O=C1NC(=O)/C(=C/c2ccc3c(c2)OC(F)(F)O3)S1`, for which the activation in test [1] is -0.772% and -0.477%. Also, the Potency entry in test [2], in [3], in test [4] and in [6] was “inactive” throughout.
As to `COCCCC/C(=N\OCCN)c1ccc(C(F)(F)F)cc1`, the activation in test [1] was -6.69% and 3.07%. The Potency entry in [2], in test [3] and in [5] was “inactive” in each case.
Consider `CC(C)(C=O)Cc1cc(C(C)(C)C)c(O)c(C(C)(C)C)c1`, for which the activation in test [1] is -15.2%. For the same compound, the Potency result in test [2], in test [3] and in test [5] was “inactive” in each case.
Turning to `NC(N)=NC(N)=Nc1cccc(Cl)c1`, in test [1], the activation was -3.06%. For the same compound, the Potency entry in test [2], in [3] and in test [5] was “inactive” throughout.
Take `OCCN1CCN(CCCN2c3ccccc3Sc3ccc(Cl)cc32)CC1`: the activation in test [1] is -6.69% and -35.6%. In addition, the Potency entry in test [2], in test [3] and in test [5] was “inactive” each time.
In the case of `CCN(CC)CCCC(C)Nc1c2ccc(Cl)cc2nc2ccc(OC)cc12` (configuration not stated), the Potency in [1] was 12.3 µM (active) and 11.7 µM (active); in [2] it was 26.9 µM (active); in test [7], 7.42 µM (active); in [8], 7.42 µM (active); in test [10] it was 7.42 µM (active); in [11], 4.68 µM (active). In addition, the Potency in [12] and in test [13] was 7.42 µM (active) throughout. In addition, the Potency entry in [3], in test [4] and in [6] was “inactive” in each case.
For `O=c1c2ccccc2nc2n1CCc1c-2[nH]c2ccccc12`, the activation in test [1] was -0.328% and 11% and -19%. Also, the Potency result in test [2], in [3], in test [4], in test [5] and in [6] was “inactive” in each case.
In the case of `Cc1cc(NC2CCCCC2)nc(-n2nc(C)cc2C)n1`, the activation in test [1] is -20.8%. Moreover, the Potency entry in test [2], in test [3] and in [5] was “inactive” in each case.
Take `O=C(Nc1ccc2c(c1)CCN(Cc1ncn[nH]1)C2)c1ccccc1-c1ccc(C(F)(F)F)cc1`: the activation in [1] was -9.63% and 4.33%. Also, the Potency entry in test [2], in test [3], in test [4], in [5], in test [6] and in test [10] was “inactive” each time. Moreover, the Potency result in test [11], in test [12] and in test [13] was “inactive” throughout. Besides, in [7], the viability was 96.3%. The Potency in [9] is 14.8 µM (active).
Turning to `CCN(CC)CCNC(=O)c1cc(S(C)(=O)=O)ccc1OC`, in test [1], the activation was -10% and -17.5%. Further, the Potency entry in [2], in test [3] and in test [5] was “inactive” throughout.
For `COC(=O)[C@@H]1[C@H]2C[C@H]3c4[nH]c5ccccc5c4CCN3C[C@@H]2CC[C@@H]1O`, the activation in [1] was -9.53% and 22.3%. For the same compound, the Potency result in test [2], in [3], in test [4], in test [6] and in [12] was “inactive” throughout. Besides, the viability in test [7] was 106%.
In the case of `CC(C)(C(=O)O)c1ccc(C(O)CCCN2CCC(C(O)(c3ccccc3)c3ccccc3)CC2)cc1` (configuration not stated), the activation in [1] is 1.67% and -7.64% and -17.3%. Besides, the Potency entry in test [2], in test [3], in test [4], in test [5] and in test [6] was “inactive” throughout.
As for `NCCNS(=O)(=O)c1cccc2c(Cl)cccc12`, the activation in test [1] is -38%. Further, the Potency result in test [2], in test [3] and in test [5] was “inactive” in each case.
Turning to `C[C@]12CCC(=O)C=C1CC[C@@H]1[C@@H]2CC[C@@]2(C)[C@H]1CC[C@]2(O)C(=O)CO`, the activation in test [1] is 12.6% and 23.7%. The Potency entry in test [2], in test [3] and in test [5] was “inactive” in each case.
Turning to `CCCN1C[C@H](CSC)C[C@@H]2c3cccc4[nH]cc(c34)C[C@H]21`, in test [1], the activation is 7.67% and 9.97%. Further, the Potency result in test [2], in test [3], in test [4] and in test [6] was “inactive” in each case.
As to `CCCn1c(=O)c2c(ncn2C)n(CCC)c1=O`, the activation in test [1] was -49.6%. Also, the Potency result in test [2], in test [3] and in [5] was “inactive” throughout.
As to `CSC(N)=NCCC[C@H](N)C(=O)O`, the activation in [1] was 3.33%. Besides, the Potency entry in test [2], in test [3] and in test [5] was “inactive” each time.
In the case of `CCN(CC)CCOC(=O)c1ccc(N)cc1`, the activation in test [1] is -14.2% and -16.3%. Moreover, the Potency result in test [2], in test [3] and in [5] was “inactive” in each case.

(Values after PubChem BioAssay (NCATS).)
